Experimental data: paper PMC9911399, “Two distinct binding modes provide the RNA-binding protein RbFox with extraordinary sequence specificity”
Substitutions are numbered along the chain they refer to; changes in the protein carry UniProt numbers. Whole data set: some 16,000 sequences, median “ka relative to ugcaugu” near 0.0091, cut for the highest 2% near 0.032. This is one part of a sample in which the highest values are shown more often than they occur.

T1: RBFOX1 RRM (Homo sapiens, UniProt Q9NWB1 109-208)
T1 sequence: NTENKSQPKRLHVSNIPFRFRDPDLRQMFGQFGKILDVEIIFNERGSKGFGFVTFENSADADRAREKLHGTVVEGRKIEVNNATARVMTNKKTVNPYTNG

B1: AGUCCCC (DNA:RNA)
RNA: GGGAGACCGGAAUUCAGAUUGUCCAGUCCCCUUAAAUCCCGUCGUAGCCACCA
DNA 1: CAATCTGAATTCCGGTCTCCC
DNA 2: TGGTGGCTACGACGGGATT
B2: CUUCGCU (DNA:RNA)
RNA: B1 RNA with A25C, G26U, C29G, C31U
DNA 1: CAATCTGAATTCCGGTCTCCC
DNA 2: TGGTGGCTACGACGGGATT
B3: GCGUUAG (DNA:RNA)
RNA: GGGAGACCGGAAUUCAGAUUGUCCGCGUUAGUUAAAUCCCGUCGUAGCCACCA
DNA 1: CAATCTGAATTCCGGTCTCCC
DNA 2: TGGTGGCTACGACGGGATT
B4: CUUGGGA (DNA:RNA)
RNA: B1 RNA with A25C, G26U, C28G, C29G, C30G, C31A
DNA 1: CAATCTGAATTCCGGTCTCCC
DNA 2: TGGTGGCTACGACGGGATT
B5: GUGCUAG (DNA:RNA)
RNA: B3 RNA with C26U, U28C
DNA 1: CAATCTGAATTCCGGTCTCCC
DNA 2: TGGTGGCTACGACGGGATT
B6: UUGCUUG (DNA:RNA)
RNA: B3 RNA with G25U, C26U, U28C, A30U
DNA 1: CAATCTGAATTCCGGTCTCCC
DNA 2: TGGTGGCTACGACGGGATT
B7: CUGCUGC (DNA:RNA)
RNA: B1 RNA with A25C, G26U, U27G, C29U, C30G
DNA 1: CAATCTGAATTCCGGTCTCCC
DNA 2: TGGTGGCTACGACGGGATT
B8: UUGCUAG (DNA:RNA)
RNA: B3 RNA with G25U, C26U, U28C
DNA 1: CAATCTGAATTCCGGTCTCCC
DNA 2: TGGTGGCTACGACGGGATT
B9: UUGUUAG (DNA:RNA)
RNA: B3 RNA with G25U, C26U
DNA 1: CAATCTGAATTCCGGTCTCCC
DNA 2: TGGTGGCTACGACGGGATT
B10: UCCUUGC (DNA:RNA)
RNA: B3 RNA with G25U, G27C, A30G, G31C
DNA 1: CAATCTGAATTCCGGTCTCCC
DNA 2: TGGTGGCTACGACGGGATT
B11: CCCCUGC (DNA:RNA)
RNA: B1 RNA with A25C, G26C, U27C, C29U, C30G
DNA 1: CAATCTGAATTCCGGTCTCCC
DNA 2: TGGTGGCTACGACGGGATT
B12: UGCUUUU (DNA:RNA)
RNA: B3 RNA with G25U, C26G, G27C, A30U, G31U
DNA 1: CAATCTGAATTCCGGTCTCCC
DNA 2: TGGTGGCTACGACGGGATT
B13: UGCUUUG (DNA:RNA)
RNA: B3 RNA with G25U, C26G, G27C, A30U
DNA 1: CAATCTGAATTCCGGTCTCCC
DNA 2: TGGTGGCTACGACGGGATT
B14: CUGCUUG (DNA:RNA)
RNA: B3 RNA with G25C, C26U, U28C, A30U
DNA 1: CAATCTGAATTCCGGTCTCCC
DNA 2: TGGTGGCTACGACGGGATT
B15: UUGUUGC (DNA:RNA)
RNA: B3 RNA with G25U, C26U, A30G, G31C
DNA 1: CAATCTGAATTCCGGTCTCCC
DNA 2: TGGTGGCTACGACGGGATT
B16: UGCUGCU (DNA:RNA)
RNA: B1 RNA with A25U, U27C, C28U, C29G, C31U
DNA 1: CAATCTGAATTCCGGTCTCCC
DNA 2: TGGTGGCTACGACGGGATT
B17: GACGAUG (DNA:RNA)
RNA: B3 RNA with C26A, G27C, U28G, U29A, A30U
DNA 1: CAATCTGAATTCCGGTCTCCC
DNA 2: TGGTGGCTACGACGGGATT
B18: AAAUAUU (DNA:RNA)
RNA: B1 RNA with G26A, U27A, C28U, C29A, C30U, C31U
DNA 1: CAATCTGAATTCCGGTCTCCC
DNA 2: TGGTGGCTACGACGGGATT
B19: CUUGAAA (DNA:RNA)
RNA: B1 RNA with A25C, G26U, C28G, C29A, C30A, C31A
DNA 1: CAATCTGAATTCCGGTCTCCC
DNA 2: TGGTGGCTACGACGGGATT
B20: CGUUCGG (DNA:RNA)
RNA: B1 RNA with A25C, C28U, C30G, C31G
DNA 1: CAATCTGAATTCCGGTCTCCC
DNA 2: TGGTGGCTACGACGGGATT

Target: T1, RBFOX1 RRM
Assay: EMSA; HiTS-Eq, 1 nM pool, 10 min; buffer printed only for the single-RNA assays: 10 mM Tris pH 7.5, 150 mM NaCl, 3.4 mM EDTA, 0.001% NP-40, 30 C
Conditions: tags: His6 N-terminal (pET28a); label: 5' 32P
Summary of the method: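 Purified RbFox RRM, wild type or mutant, was incubated for 10 min in 50 µL with 1 nM of a 5′-radiolabelled RNA pool carrying 7 randomized nucleotides, whose flanks were annealed to DNA oligonucleotides, over a series of increasing protein concentrations. Unbound RNA was resolved on 8% native PAGE, cut out, reverse-transcribed, barcoded by PCR and sequenced on an Illumina HiSeq 2500. Relative association constants were derived from changes in read counts for each RNA species versus the control reaction and normalised to the cognate motif.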

Binder	binding signal
B1	0.0101 KA relative to UGCAUGU
B2	0.0136 KA relative to UGCAUGU
B3	0.0109 KA relative to UGCAUGU
B4	0.00252 KA relative to UGCAUGU
B5	0.0307 KA relative to UGCAUGU
B6	0.0749 KA relative to UGCAUGU
B7	0.0217 KA relative to UGCAUGU
B8	0.0399 KA relative to UGCAUGU
B9	0.0257 KA relative to UGCAUGU
B10	0.0155 KA relative to UGCAUGU
B11	0.00603 KA relative to UGCAUGU
B12	0.0211 KA relative to UGCAUGU
B13	0.0377 KA relative to UGCAUGU
B14	0.0459 KA relative to UGCAUGU
B15	0.0249 KA relative to UGCAUGU
B16	0.0249 KA relative to UGCAUGU
B17	0.0266 KA relative to UGCAUGU
B18	0.00092 KA relative to UGCAUGU
B19	0.00785 KA relative to UGCAUGU
B20	0.0132 KA relative to UGCAUGU
